Screens deposited in PubChem BioAssay by Broad Institute.
T cruzi growth-1 = T. cruzi intracellular proliferation inhibitors, primary screen, cell-based, beta-gal Tulahuen parasites, NIH3T3 host, luminescence. T. cruzi beta-gal in NIH3T3, GalScreen luminescence, 90 h. inhibition, % at 8.34 µM. actives 5.9% (n = 77,000). AID 624255, 2012;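 active = mean inhibition above about 93%, with at least 55% of replicates each passing it, limit read from the data, passing the limit was not always enough; inconclusive = only one of those two conditions holds; inactive = neither condition holds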
C diff growth = C. difficile growth inhibitors, primary screen, HTS; AID 1259249, 2017; Clostridium difficile clinical isolate growth, OD600, 24 h; active compounds read low; actives 0.25% (n = 86,000); growth activity, negative = inhibition, % at 16 µg/mL (by protocol);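 active = mean growth activity at or below -80% and every replicate also at or below -80%; inconclusive = mean at or below -80% but some replicate above -80%; inactive = mean growth activity above -80%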;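 also: 0% = DMSO wells and -100% = levofloxacin 16 µg/mL wells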
T cruzi growth-2 = T. cruzi intracellular proliferation inhibitors, confirmation, cell-based, NIH3T3 host, beta-gal parasite, luminescence, cherry-pick | shares compounds with T cruzi growth-1 | T. cruzi beta-gal in NIH3T3, GalScreen luminescence, 90 h | inhibition, % at 8.35 µM | actives 72% (n = 5,600) | AID 651739, 2012;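 active = mean replicate inhibition above about 95% and at least 55% of replicates individually reaching it, limit read from the data; inconclusive = only one of the two criteria is met; inactive = neither criterion is met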
T cruzi growth-3 = inhibitors of intracellular T. cruzi replication, confirmation, NIH3T3 host cells, beta-gal parasites, cherry-pick, set 2 | shares compounds with T cruzi growth-1 | T. cruzi beta-gal in NIH3T3, GalScreen luminescence, 90 h | inhibition, % at 2.09 µM | actives 21% (n = 5,600) | AID 651740, 2012;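 active = mean inhibition above about 95%, with at least 55% of replicates also reaching it, limit read from the data; inconclusive = meets just one of the two conditions; inactive = meets neither condition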;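 also: plate controls were neutral control median for no effect and positive control median for full effect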
NIH3T3 tox = cytotoxicity in mouse NIH/3T3 fibroblasts, confirmation, cytotoxicity control for T. cruzi proliferation inhibitor project, cell-based, cherry-pick, single point | cytotoxicity (signal decrease), % at 8.35 µM | actives 14% (n = 5,600) | NIH/3T3 viability, CellTiter-Glo ATP luminescence, 90 h | shares compounds with T cruzi growth-1;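 active = mean signal decrease across replicates above about 35% based on untreated-well scatter, with enough replicates individually passing, limit read from the data; inconclusive = no rule stated though some were filed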;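 also: 0% = median of neutral control wells and 100% = median of positive control wells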
NIH3T3 tox 2 = NIH/3T3 fibroblast cytotoxicity, confirmation, cytotoxicity control, cell-based, cherry-pick, single point, set 2. shares compounds with T cruzi growth-1. NIH/3T3 viability, CellTiter-Glo ATP luminescence, 90 h. inhibition, % at 24.9 µM. actives 56% (n = 5,600). AID 651744, 2012;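 active = mean loss of cell viability signal at or above a set limit, and enough replicates individually reaching it; inconclusive = meets only the mean limit or only the replicate share; inactive = meets neither condition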;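 also: 0% = median of neutral control wells and 100% = median of positive control wells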
* = called active by the depositor; ? = inconclusive; . = no result given. This is one part of a sample in which hits are shown more often than they occur.

SMILES	T cruzi growth-1	C diff growth	T cruzi growth-2	T cruzi growth-3	NIH3T3 tox	NIH3T3 tox 2
CN(C)C(=O)c1ccc(-c2ccc3c(c2)[C@H]2[C@H](CCN2C(=O)Cc2ccccn2)[C@@H](CO)N3C)cc1	?	-6	106*	46	-5	-8
COc1cccc(C(=O)N2C[C@@H]3[C@H](c4ccccc42)[C@H](CO)N3C(=O)c2cccc(F)c2)c1	42	0	.	.	.	.
C[C@@H]1CN([C@H](C)CO)C(=O)c2cc(NC(=O)Nc3ccc4c(c3)OCO4)ccc2O[C@@H](C)CCCCO[C@H]1CN(C)Cc1ccc(C(=O)O)cc1	14	-1	.	.	.	.
CCCN(C)C[C@H]1Oc2cc(-c3ccccc3F)ccc2S(=O)(=O)N([C@H](C)CO)C[C@H]1C	58	4	.	.	.	.
COCCNC[C@@H]1[C@@H](c2ccccc2)[C@@H](CO)N1c1nc(C)c(C)s1	87	-3	.	.	.	.
C[C@@H]1CCCCO[C@H](CN(C)C(=O)Nc2ccc(C(F)(F)F)cc2)[C@@H](C)CN([C@H](C)CO)C(=O)c2cc(NC(=O)NC3CCCCC3)ccc2O1	113*	-7	108*	87	12	29
C/C=C/c1ccc([C@@H]2[C@@H](C#N)N(c3nc(CC)cs3)[C@H]2CO)cc1	93	11	.	.	.	.
Cc1noc(C)c1S(=O)(=O)N(C)C[C@@H]1OCCCC[C@H](C)Oc2ccc(NC(=O)Nc3cccc4ccccc34)cc2C(=O)N([C@H](C)CO)C[C@H]1C	83	-3	.	.	.	.
C[C@@H]1CCCCO[C@H](CN(C)S(=O)(=O)c2ccc(F)cc2)[C@H](C)CN([C@@H](C)CO)C(=O)c2cc(NS(=O)(=O)c3ccc(F)cc3)ccc2O1	110*	12	113*	81	2	4
CCCN1C[C@H](C)[C@@H](OC)CN(C)C(=O)c2ccc(NS(=O)(=O)c3cn(C)cn3)cc2OC[C@H]1C	105*	.	-5	-22	3	-3
C[C@@H]1CN([C@@H](C)CO)S(=O)(=O)c2ccc(Br)cc2O[C@@H]1CN(C)Cc1cccnc1	112*	0	107*	80	11	13
O=C(Nc1ccc(F)cc1)N1CCCCN2[C@H](CO)[C@@H](c3ccc(C#CC4CC4)cc3)[C@H]2C1	113*	13	111*	84	28	105*
O=C(C[C@@H]1C[C@H]2c3cc(NS(=O)(=O)c4ccccc4)ccc3O[C@H]2[C@@H](CO)O1)N1CCCCC1	101*	-4	70	-9	-2	16
O=C(C[C@H]1CC[C@@H](NC(=O)c2cccc(F)c2)[C@H](CO)O1)NCc1ccc(Oc2ccccc2)cc1	17	-8	.	.	.	.
O=C(c1ccccc1F)N1C[C@@H]2[C@H](c3ccccc31)[C@@H](CO)N2C(=O)c1cccnc1	-10	-4	.	.	.	.
O=S(=O)(c1ccccc1)N1CC[C@H]2[C@H](CO)Nc3ccc(C#Cc4cccc(F)c4)cc3[C@H]21	.	45	.	.	.	.
COc1ccc(S(=O)(=O)N(C)C[C@H]2OCCCC[C@@H](C)Oc3ccc(NC(=O)Nc4cccc5ccccc45)cc3C(=O)N([C@H](C)CO)C[C@H]2C)cc1	88	4	.	.	.	.
CCC(=O)N1CC[C@@H]2[C@H]1c1cc(-c3ccccc3)ccc1N[C@@H]2CO	43	-20	.	.	.	.
Cc1noc(C)c1NC(=O)N(C)C[C@H]1Oc2c(NS(=O)(=O)c3ccc(F)cc3)cccc2C(=O)N([C@@H](C)CO)C[C@H]1C	-15	-2	.	.	.	.
Cc1noc(C)c1NC(=O)Nc1ccc2c(c1)C(=O)N([C@H](C)CO)C[C@H](C)[C@@H](CN(C)C(=O)NC1CCCCC1)OCCCC[C@@H](C)O2	.	0	.	.	.	.
C[C@H](CO)N1C[C@H](C)[C@H](CN(C)C(=O)C2CCCCC2)Oc2cc(C#CC(C)(C)O)ccc2S1(=O)=O	42	1	.	.	.	.
C[C@@H]1CN([C@H](C)CO)S(=O)(=O)c2ccc(-c3ccncc3)cc2O[C@@H]1CN(C)Cc1ccc(Oc2ccccc2)cc1	116*	-1	99*	107*	84*	89*
